# Test results published in ChEMBL document CHEMBL1157539, “Thousands of chemical starting points for antimalarial lead identification” (Nature, 2010).
# Tests used:
# Assay type in all cases: functional
# [1] = system: Plasmodium falciparum; test: GSK_TCMDC: Inhibition of Plasmodium falciparum 3D7 in whole red blood cells, using parasite LDH activity as an index of growth. Test compounds present at 2uM
# [2] = system: Plasmodium falciparum; test: GSK_TCMDC: Inhibition of Plasmodium falciparum Dd2 in whole red blood cells, using parasite LDH activity as an index of growth. Test compounds present at 2uM
# [3] = system: HepG2; test: GSK_TCMDC: Percent inhibition of human HepG2 cell line. Test compounds present at 10uM.
Compound,Inhibition [1],Inhibition [2],Inhibition [3]
CCCC(=O)Nc1ccc(OCCCCN(CC(C)(C)C)c2ccc(C#N)c(C(F)(F)F)c2)cc1,83%,69%,9%
CSC1=NC(=Nc2ccccc2C)C2(CCC(C(C)(C)C)CC2)N1c1ccccc1Cl.I (stereo not drawn),96%,89%,3%
COc1ccc(CNCc2ccccc2)cc1-c1ccc(S(=O)(=O)NCCN2CCCC2)s1.O=C(O)C(F)(F)F,100%,62%,32%
Cn1c(N)cc(-c2ccc(Br)cc2)c2c(=O)nc(N)nc1-2,80%,57%,5%
N#Cc1ccc(NC(=O)N2CCCN(CCCCCNC(=O)/C=C/c3ccc(Cl)c(Cl)c3)CC2)cc1,100%,4%,32%
Cc1cc(N2Cc3ccccc3C2)nc(Nc2ccc(S(=O)(=O)N3CCOCC3)cc2)n1.Cl,100%,85%,13%
CNC(=O)c1cc(S(=O)(=O)N2CCN(c3ccccn3)CC2)c(C)s1,91%,52%,0%
COCCNCC(O)Cn1c2ccc(Cl)cc2c2cc(Cl)ccc21 (stereo not drawn),95%,74%,15%
O=C(NC1c2ccccc2Oc2ccccc21)c1ccccc1O,95%,0%,0%
COc1ccc(NC(=O)Nc2ccc(C)c(-c3ccc(C(=O)Nc4ccncc4)cc3)c2)cc1,99%,50%,39%
O=C(Nc1ccccc1)N(Cc1cccc(-c2cccc(CNCCc3ccccc3)c2)c1)C1CCN(Cc2ccccc2)CC1.O=C(O)C(F)(F)F,100%,87%,100%
O=C(Nc1cccc(C(F)(F)F)c1)NC1CCN(c2ccnc3cc(Cl)ccc23)C1.O=C(O)C(F)(F)F (stereo not drawn),100%,89%,18%
CCCOc1ccc2ccccc2c1CNCCCCCCNCc1c(OCCC)ccc2ccccc12.CS(=O)(=O)O,94%,90%,100%
Cc1cc(=NN=Cc2ccccc2Cl)c2cc(F)ccc2[nH]1,100%,4%,5%
COc1cc(C=CC(=O)N2CCC3(CC2)CC(=O)c2ccccc2O3)cc(OC)c1OC,88%,66%,7%
CCNC(=O)Nc1ccc(N(C)c2ccnc(Nc3ccc(CS(C)(=O)=O)cc3)n2)cc1.Cl,100%,99%,0%

Compound,Inhibition [1],Inhibition [2],Inhibition [3]
COc1ccc2nccc([C@@H](O)CN3CCC(NC(=O)c4cccc(-c5cc(C)no5)c4)CC3)c2c1,93%,89%,19%
CC(=NNC(S)=NC(c1ccccc1)c1ccccc1)c1ccccn1,98%,97%,45%
O=C(NCCN1CCCc2ccccc21)C1CCN(c2nc(-c3ccc(Cl)cc3)no2)CC1,86%,62%,11%
O=C(/C=C/c1ccc(Cl)c(Cl)c1)NC1CCC(CN2CCC(c3nc4cc(O)ccc4[nH]3)CC2)CC1 (stereo not drawn),100%,84%,41%
COc1ccc(C(=O)CCC(=O)N(CCC2CCCN2C)Cc2ccc(-c3ccc(CNCCc4ccc(S(C)(=O)=O)cc4)cn3)cc2)cc1F.O=C(O)C(F)(F)F (stereo not drawn),93%,45%,13%
FC(F)(F)Oc1ccc(-c2cnc3ccc(NCc4ccncc4)nn23)cc1,97%,54%,19%
CN(C)C(=O)CC(=O)NCc1c(Cl)cccc1Cl,95%,2%,2%
O=C(/C=C/c1ccc(CNCCN2CCOCC2)cc1)NCCc1ccccc1,94%,3%,9%
COc1ccc(S(=O)(=O)N2CCCC(C)C2)cc1N1CCN(C(=O)c2ccc([N+](=O)[O-])o2)CC1 (stereo not drawn),94%,4%,0%
Cc1cccc(NC(=S)NC2CCN(CCCCCNC(=O)/C=C/c3ccc(Cl)c(Cl)c3)CC2)c1,97%,19%,14%
O=C(Nc1cccc(CN2CCCN(Cc3ccc(O)cc3)CC2)c1)c1cc2ccccc2s1.O=C(O)C(F)(F)F,100%,90%,27%
CC(=O)N(C)c1ccc(C(=O)Nc2cccc(-c3cccc(-c4nc5cc(C(F)(F)F)ccc5[nH]4)c3)c2)cc1,96%,29%,31%
CC(O)C1CCCCN1C(=O)c1cccc(-c2ccc(-c3nc4ccccc4[nH]3)s2)c1 (stereo not drawn),100%,23%,24%
CNCCNCc1cccc(-c2ccc(-c3nc4cc(C(F)(F)F)ccc4[nH]3)s2)c1.O=C(O)C(F)(F)F,98%,85%,31%
Cc1ccccc1C1CCN(C2CCC(NC(=O)/C=C/c3cccc(Cl)c3F)CC2)CC1 (stereo not drawn),100%,37%,87%
